{"source": "paper PMC5540273", "about": "(PLoS ONE, 2017);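 also: KINOMEscan kinase panel screen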"}
{"system": "T1, DCAMKL1", "T1 construct": "gene DCLK1", "conditions": "concentration: 1 μM, replicates: in singlicate; n = 1", "units": {"%Inh": "%"}}
{"smiles": "COc1ccc(NC(=O)Nc2ccc(C)c(-c3ccc(C(=O)Nc4ccncc4)cc3)c2)cc1", "note": "[GSK1398475]", "%Inh": 10}
{"smiles": "Clc1ccc(-c2cc(-c3c[nH]nc3-c3ccccn3)ccn2)cc1", "note": "[GW681251]", "%Inh": 0}
{"smiles": "CC(C)(C)OC(=O)NC1CCCN(c2cc(-c3ccc4c(N)n[nH]c4c3)nc(N)n2)C1", "note": "(stereo not shown) [GSK2286096]", "%Inh": 10}
{"smiles": "CSc1ccc(NC2=C(c3ccccc3Cl)C(=O)NC2=O)cc1", "note": "[SB-342411]", "%Inh": 2}
{"smiles": "COC(=O)c1cccc(NC(=O)NCCNc2ccnc(Nc3ccc(F)cc3)n2)c1", "note": "[GSK1379883]", "%Inh": 88}
{"smiles": "Fc1cccc(COc2ccc(Nc3ncnc4sc(-c5ccc[nH]5)cc34)cc2Cl)c1", "note": "[GW707818]", "%Inh": 28}
{"smiles": "c1ccc(-c2ccc3c(-c4ccnc(Nc5ccc6c(c5)OCCO6)n4)cnn3n2)cc1", "note": "[GW818941]", "%Inh": 0}
{"smiles": "Fc1cccc(COc2ccc(Nc3ncnc4cc[nH]c34)cc2Cl)c1", "%Inh": 29}
{"smiles": "COc1cc2c(Nc3cccc(NC(=O)c4ccccc4)c3)ncnc2cc1OCCCN1CCOCC1", "note": "[GSK223810]", "%Inh": 0}
{"smiles": "COc1ccc(NC(=O)c2ccc(-c3cc(-c4nnc(C)o4)ccc3C)cc2)cc1", "note": "[GW595885]", "%Inh": 8}
{"smiles": "Cl.Fc1ccccc1COc1ccc(Nc2ncnc3ccc(-c4nnc(C(F)(F)F)o4)cc23)cc1Cl", "note": "[GW424170]", "%Inh": 10}
{"smiles": "CNc1nccc(-c2c(-c3ccc(F)cc3)ncn2CCCN2CCOCC2)n1", "note": "[SB-222516]", "%Inh": 8}
{"smiles": "Cc1cc(N2CCC(NS(=O)(=O)c3ccc(F)cc3)CC2)nc(Nc2cccc(C#N)c2)n1.O=C(O)C(F)(F)F", "note": "[GSK1653537]", "%Inh": 0}
